Screening data from PubChem BioAssay.
Only some compounds are listed: those with a hit (about 4% of all), similar ones and a draw of the others.
esBAF inh: Bmi1 luciferase reporter increase in mESCs, primary screen, esBAF inhibitor project, mouse ES cells, Bmi1 luciferase knock-in, single point; reporter increase, % at 12.5 µM; actives 2% (n = 350,000); 24 h; 100% = twice the neutral-well signal; in the data active = activation above about 40%; inconclusive = no clear call, values can overlap the other calls;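 note: a rise in the Bmi1 reporter signal indicates esBAF inhibition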
C2C12 statin: suppressors of statin myotoxicity in C2C12 myotubes, primary screen, cell-based, single point, plate reader. rescue of ATP level, % at 7.49 µM. C2C12 myotubes + simvastatin, ATP luminescence, 48 h; scaled: DMSO 0, geranylgeraniol control 100. AID 602340, 2012. actives 0.78% (n = 330,000);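 active = mean ATP rescue above about 67%, or every replicate alone reaching that limit, limit read from the data, passing the limit was not always enough; inconclusive = no clear call, values can overlap the other calls; inactive = mean under the limit and some replicate under it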;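 note: myotubes were challenged with 10 µM simvastatin during compound exposure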
LMP1 NFkB inh: EBV LMP1-driven NF-kappaB luciferase reporter inhibitors, primary screen, cell-based, luminescence, single point. LMP1-induced NF-kappaB luciferase reporter cells. inhibition, % at 12.5 µM. actives 0.69% (n = 350,000). AID 504558, 2011; in the data active = inhibition above about 41%; inconclusive = no clear call, values can overlap the other calls
MITF TRPM1 inh: inhibitors of MITF-dependent TRPM1 promoter reporter, primary screen, cell-based, SK-MEL-5, single point, luciferase; actives 0.83% (n = 330,000); SK-MEL-5 TRPM1 promoter luciferase, 24 h; inhibition, % at 12.5 µM;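 active = mean inhibition across replicates of 60% or more, whatever share of single replicates reaches that level; inconclusive = some that reach 60%, reason not given; inactive = mean inhibition across replicates below 60%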
Wnt bcat act: Wnt/beta-catenin pathway activators, primary screen, cell-based, plate reader, single point; actives 1.2% (n = 300,000); activation, % at 9.35 µM; Wnt/beta-catenin reporter cell assay, activator; in the data active = activation above about 30%, passing the limit was not always enough; inconclusive = no clear call, values can overlap the other calls
MITF TRPM1 HTS: activators of MITF-driven TRPM1 promoter reporter, primary screen, cell-based, SK-MEL-5, luciferase, single point | activation, % at 12.5 µM | SK-MEL-5 TRPM1-promoter luciferase, 24 h; % of positive control, neutral wells = 0 | AID 588334, 2011 | actives 0.75% (n = 300,000);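 active = mean activation of at least 80% with every replicate also reaching 80%; inconclusive = mean reaches 80% but some replicate falls short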
Of the large screens only hits and unclear results are named; the others gave an inactive call; ! = not confirmed by another sample.

Nc1nc(-c2ccccc2Cl)cs1	esBAF inh inconclusive (no result: LMP1 NFkB inh, MITF TRPM1 inh, MITF TRPM1 HTS)
O=c1oc(-c2ccccc2)nc2sc3c(c12)CCCC3	esBAF inh 56 (no result: Wnt bcat act)
Cc1cc(N)n2ncc(-c3ccccc3)c2n1	esBAF inh 51 (no result: Wnt bcat act)
O=C(NC(=S)Nc1ccccc1O)c1cccnc1	none (no result: MITF TRPM1 HTS)
CCOC(=O)CC(=O)Nc1ccc(C(=O)OCC)cc1	none (no result: Wnt bcat act)
COCCCNC1=C(Cl)C(=O)c2ccccc2C1=O	none (no result: esBAF inh, C2C12 statin, MITF TRPM1 HTS)
Cc1[nH]c(=O)c(C(=O)/C=C/c2ccccc2F)c2c1CCCC2	esBAF inh 43, LMP1 NFkB inh 81, MITF TRPM1 inh 84 (no result: C2C12 statin)
O=c1oc2ccccc2cc1-c1cn2ccccc2n1	LMP1 NFkB inh 68, MITF TRPM1 inh 81 (no result: esBAF inh, C2C12 statin)
OC1CCC2CN3CCc4c([nH]c5ccccc45)C3CC2C1 (stereo not drawn)	esBAF inh 62 (no result: LMP1 NFkB inh, MITF TRPM1 inh, MITF TRPM1 HTS)
CSc1ncc(C(=O)Nc2ccc(C(C)=O)cc2)c(-c2ccccc2)n1	esBAF inh 61
CCn1c(CCNC(=O)c2ccc(OC)cc2)nnc1SCc1ccc(Cl)c(Cl)c1	none (no result: esBAF inh, C2C12 statin)
Cc1ccc(NC(=O)c2ccc(OC(=O)CCN3C(=O)c4ccccc4C3=O)cc2)cc1	esBAF inh inconclusive, Wnt bcat act 46
Cc1cccc(NC(=O)CSc2ncnc3sc(C)c(C)c23)n1	none
Cc1ccc2occ(/C=N/NC(=O)c3ccccc3O)c(=O)c2c1	none
COc1cc2cc(NC(C)=O)cc(NCc3ccccc3)c2cc1OC	none (no result: MITF TRPM1 HTS)
O=C(O)c1ccccc1-c1ccccc1C(=O)Nc1ccc2c(c1)CCC2	none
C(=N/Nc1nccs1)/c1cccnc1	none (no result: esBAF inh, C2C12 statin)
CCOC(=O)c1nn(-c2cccc(Cl)c2)c(C)c1C(C)=O	C2C12 statin 123
O=C(CCl)N(c1ccccc1)c1c[nH]c2ccccc12	LMP1 NFkB inh inconclusive, MITF TRPM1 inh 85.5 (no result: esBAF inh, C2C12 statin, Wnt bcat act)
Cc1ccc(N=Cc2sc(O)c3ccccc23)cc1	esBAF inh 94, Wnt bcat act 84 (no result: MITF TRPM1 HTS)
Cc1nc(NC(=O)Nc2ccc(Cl)cc2)sc1C	esBAF inh 58
CC(=O)Nc1nc2cc3c(cc2s1)OCO3	esBAF inh 57 (no result: MITF TRPM1 inh, MITF TRPM1 HTS)
COc1cccc(-n2nc(-c3ccnn3-c3cccc(Cl)c3)c(=O)n(C)c2=O)c1	none
COc1ccc(N(CC(=O)Nc2ccc(F)cc2)S(=O)(=O)c2ccccc2[N+](=O)[O-])c(OC)c1	none (no result: esBAF inh, C2C12 statin)
Cc1c(OCc2ccccc2)c(=O)ccn1Cc1ccccc1	esBAF inh 56 (no result: Wnt bcat act)
COC(=O)c1ccc2c(c1)C(=O)/C(=C/c1ccc(C)cc1)O2	esBAF inh 67
COCCNC(=S)N/N=C1\CC(C)CC(C)(C)C1 (stereo not drawn)	Wnt bcat act 33.9
COCCc1nnc(NC(=O)C23CC4CC(CC(C4)C2)C3)s1	none (no result: MITF TRPM1 HTS)
CCOC(=O)Cc1csc(NC(=O)CC(C)(C)C)n1	C2C12 statin 109.5
Cc1cccc2nc(=S)n(C(=O)c3ccco3)n12	esBAF inh 75 (no result: Wnt bcat act)
Cc1ccc(SCCC(=O)Nc2nccs2)cc1	none
C[C@H](CO)N1C[C@H](C)[C@@H](CN(C)Cc2ccc(Oc3ccccc3)cc2)Oc2ccc(NS(=O)(=O)c3cn(C)cn3)cc2CC1=O	none (no result: LMP1 NFkB inh, MITF TRPM1 inh, Wnt bcat act, MITF TRPM1 HTS)
COC(=O)COc1cc(C)cc2oc(=O)c(CC(=O)OC)c(C)c12	C2C12 statin 108 (no result: Wnt bcat act)
CC(=O)Nc1ccc(N=Nc2ccccc2)cc1[N+](=O)[O-]	esBAF inh 56.4 (no result: LMP1 NFkB inh, MITF TRPM1 inh, MITF TRPM1 HTS)
Fc1ccc(Cn2ccc(-c3cnc(-c4ccccc4)s3)n2)cc1	none (no result: esBAF inh, C2C12 statin, Wnt bcat act)
Fc1ccc(-n2nnc(-c3ccnc4ccccc34)n2)cc1	esBAF inh 61, Wnt bcat act inconclusive (no result: MITF TRPM1 inh, MITF TRPM1 HTS)
O=C(Nc1nccs1)c1ccc(NC(=O)c2ccco2)cc1	esBAF inh 50 (no result: Wnt bcat act)
COc1ccc(N2Cc3cccc(C(=O)NC(C)CCc4ccco4)c3C2=O)cc1 (stereo not drawn)	LMP1 NFkB inh 47
CC(=O)N(Cc1ccc(F)cc1)c1cccc(C)c1C	none (no result: esBAF inh, C2C12 statin)
Cc1ccc(N/C=C(/C#N)c2ccsc2)cc1C	esBAF inh 62 (no result: Wnt bcat act)
O=C(Nc1ccc(Cl)cc1)Nc1ccccc1Sc1ncc([N+](=O)[O-])s1	Wnt bcat act 33
NC(=O)c1ccc(OCc2ccccc2)nc1	esBAF inh 60, MITF TRPM1 HTS 88
NS(=O)(=O)c1ccc(CCNC(=O)c2ccc(Br)s2)cc1	none (no result: esBAF inh, C2C12 statin)
CCOc1ccc(C(=O)Nc2ccc3[nH]ncc3c2)cc1	Wnt bcat act 55
COc1cc2c(C(=O)NCCCN3CCN(c4cccc(Cl)c4)CC3)cn(C)c(=O)c2cc1OC	C2C12 statin 122
O=C(CCl)N(O)c1ccc(C=Cc2ccccc2)cc1	LMP1 NFkB inh 53.0, Wnt bcat act 39.7 (no result: esBAF inh, C2C12 statin)
COc1cccc(C(=O)OCC(=O)NC(C)CCc2ccccc2)c1O (stereo not drawn)	none
O=C(Nc1nccs1)c1ccccc1Br	none
O=C(Nc1ccccc1)OCCc1ccccn1	esBAF inh 80
O=C(Nc1ccc(NC(=O)c2cccs2)cc1)c1cccs1	esBAF inh 53, MITF TRPM1 HTS inconclusive
Fc1ccc(CNCc2ccccc2Cl)cc1	Wnt bcat act 34 (no result: esBAF inh, C2C12 statin)
COc1ccc(NC(=O)C2CCCN2c2ccc(OC)c(OC)c2)cc1OC (stereo not drawn)	C2C12 statin 80
CC(C)N(C)Cc1nnnn1CC(=O)N(C)Cc1cccc(Cl)c1	none
Cc1ccc(CNC(=O)C2(S(=O)(=O)c3ccccc3)CC=CC2)cc1	esBAF inh 73.2 (no result: Wnt bcat act)
CN1CCN(c2ccccc2NC(=O)c2ccc(-c3ccc(Cl)cc3Cl)o2)CC1	none (no result: C2C12 statin)
COc1ccc(C(=O)NCc2nnc(SCC(=O)NC3CCCCC3)n2C)cc1	none
CC1CC1C(=O)OCC(=O)NC(=O)c1ccc(C(C)(C)C)cc1 (stereo not drawn)	none (no result: esBAF inh)
CCOc1ccc(CNn2nnnc2N)cc1	C2C12 statin 119
CCCC(=O)OCCNc1cc(SCc2ccco2)c2nonc2c1[N+](=O)[O-]	none (no result: esBAF inh, C2C12 statin)
O=C(/C=C/c1c(Cl)cccc1Cl)Nc1ccncc1	esBAF inh 44, MITF TRPM1 HTS 88
O=C(O)c1ccccc1C(=O)Nc1ccccn1	none
CCOC(=O)c1c(C)[nH]c(C(=O)CN2C(=O)NC(C)(c3ccc4ccccc4c3)C2=O)c1C (stereo not drawn)	none (no result: Wnt bcat act)
COc1ccccc1Oc1ccc2c(c1)C(=O)N(c1ccc(O)cc1)C2=O	C2C12 statin 128 (no result: Wnt bcat act)
Cc1cc(C)nc(NC(=O)c2cccc(Br)c2)n1	none (no result: MITF TRPM1 HTS)
O=C(c1ccco1)N1CCN(C(=O)c2cc(=O)[nH]c3ccccc23)CC1	none
